# Compound activity as filed in PubChem BioAssay.
# GalR3 antagonist – human GalR3 antagonism | 360,000 compounds, 0.44% hits | O60755 | HEK293 GalR3-CNG cAMP membrane potential fluorescence; galR3 body fused to GalR1 C-terminus | inhibition, % at 3 µM;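 active = inhibition above the screen-wide average plus 3 SD, cut at about 13% in these data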;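 note: forskolin and galanin both at EC90 stimulate the cells; cAMP rise reported by CNG channel membrane potential dye signal; 0% = forskolin plus galanin with DMSO and 100% = forskolin alone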
# SRC3 inh – human NCOA3 inhibition; Q9Y6Q9; inhibition, % at 3.6 µM; AID 588352; HEK293 GAL4-SRC3 luciferase reporter, luminescence; 360,000 compounds, 0.17% hits;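 active = inhibition above a per-campaign cutoff, the mean of all compounds plus 3 SD, cut at about 60% in these data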;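 note: 0% = DMSO-treated cells and 100% = gossypol-treated cells at 36 µM; higher means less SRC3-driven luciferase light from the GAL4 reporter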
# NR2F2 inh – NR2F2 (human) inhibition, primary screen; P24468; HEK293T NGFI-A luciferase reporter, luminescence; inhibition, % at 8.6 µM; 370,000 compounds, 0.7% hits; AID 686940;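 active = inhibition above a per-plate cutoff, mean inhibition of test wells between control levels plus 3 SD, cut at about 38% in these data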;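 note: cells cotransfected with COUP-TFII expression vector driving the NGFI-A reporter; 0% = median of COUP-TF2 test wells and 100% = reporter-only cells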
# NR5A2 inv ag – NR5A2 inverse agonism in reporter assay; O00482; AID 602396; inhibition, % at 3.6 µM; 360,000 compounds, 0.13% hits; HEK293T StAR-luciferase reporter, LRH-1 transfected, 24 h;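 active = inhibition above the mean inhibition of all tested compounds plus 3 SD, cut at about 73% in these data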;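 note: 0% = DMSO wells and 100% = reporter-only cells lacking LRH-1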
# SRC1 inh – inhibits human SRC1 coactivator; HEK293 GAL4-SRC1 luciferase reporter, luminescence; 360,000 compounds, 0.12% hits; Q15788; inhibition, % at 3.6 µM; AID 588354;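 active = inhibition above the campaign mean plus 3 SD, with each screening campaign given its own cutoff, cut at about 60% in these data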;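 note: 0% = DMSO treated cells and 100% = gossypol at 36 µM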
# SRC2 inh – inhibits human steroid receptor coactivator 2; Q15596; HEK293 GAL4-SRC2 luciferase reporter, luminescence; inhibition, % at 9 µM; 370,000 compounds, 0.17% hits; AID 651957;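 active = inhibition above the mean inhibition of all tested compounds plus 3 SD, set per campaign, cut at about 52% in these data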;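 note: 0% = DMSO treated cells and 100% = cells given Gossypol at 36 µM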
# Gal4-VP16 ctr – inhibits VP16 reporter, flagging COUP-TFII antagonist hits | shares compounds with NR2F2 inh | HEK293 Gal4-VP16 luciferase reporter, luminescence | inhibition, % at 8.5 µM | 2,500 compounds, 25% hits | AID 687007; in the data active = inhibition above about 13%
# COUP-TFII conf – COUP-TFII (NR2F2) inhibition, confirmation assay | shares compounds with NR2F2 inh | HEK293 NGFI-A luciferase reporter, luminescence | inhibition, % at 8.5 µM | 2,500 compounds, 45% hits | AID 687008;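 active = mean inhibition over three repeats above a set limit taken from the earlier primary screen, cut at about 38% in these data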;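 note: 100% = cells given the luciferase reporter alone without the COUP-TF2 vector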
# * = called active by the depositor; nt = no result given; ! = not active in a repeat. Only some compounds are listed: those with a hit (about 1.1% of all), similar ones and a draw of the others.
SMILES,GalR3 antagonist,SRC3 inh,NR2F2 inh,NR5A2 inv ag,SRC1 inh,SRC2 inh,Gal4-VP16 ctr,COUP-TFII conf
CCN1CCN(Cc2ccc(NC(=O)c3cccc(-c4ccc5nc(NC(=O)C6CC6)sc5n4)c3)cc2C(F)(F)F)CC1,1,nt,40*,nt,nt,37,11,40*
COc1ccccc1N=Nc1nc(-c2ccccc2)c(-c2ccccc2)[nH]1,-2,12,-4,2,2,-25,nt,nt
Cc1ccc(Cn2nnc3c2-c2ccccc2S(=O)(=O)N(C)C3)cc1,nt,nt,5,nt,nt,19,nt,nt
CCCSc1cc(NCCOC(=O)CCC)c([N+](=O)[O-])c2nonc12,3,12,-5,8,3,11,nt,nt
COc1ccc(/C=C2\SC(=O)N(CCCC(=O)Nc3cc(Cl)ccc3C(=O)O)C2=O)cc1,-5,83*,101*,82*,78*,92*,89*,101*
CCCCC[n+]1cccc2c3ccccc3ccc21,-2,57,64*,78*,51,-29,16*,60*
CCOc1cc(C2C(C(=O)N3CCCCC3)=C(C)NC3=C2C(=O)CC(C)(C)C3)ccc1O (stereo unspecified),-3,1,-4,-14,-12,-13,nt,nt
COC(=O)c1ccc(Oc2ccc(S(=O)(=O)N3CCCCC3)cc2N)cc1,-11,9,39*,17,14,3,-4,26
CC(C)(C)c1ccc(C(=O)O/N=C(\N)c2ccccn2)cc1,-5,88*,95*,88*,90*,86*,74*,101*
CC1(Cc2ccccc2OC(F)(F)F)C(=O)Nc2ccc(OC(F)(F)F)cc21 (stereo unspecified),-7,1,15,22,16,-10,nt,nt
O=C(CCN1CCN(c2ccccc2)CC1)c1ccc(Cl)cc1,-7,5,-1,-3,-8,-6,nt,nt
COc1cc(/C=C/C(=O)c2ccc3c(c2)OCCO3)cc(Br)c1OCC(=O)N(C)C,-3,50,38*,28,11,55*,31*,20
COc1ccc(-c2ccc3c(n2)CCCN3Cc2ccccc2C(F)(F)F)cc1,-3,nt,-11,nt,nt,-52,nt,nt
Cc1ccc(NS(=O)(=O)c2cccc(C(=O)NC3CCN(Cc4ccccc4)CC3)c2)cc1,-7,14,40*,19,8,15,3,20
O=C(NN=C/C=C/c1ccco1)c1cc(-c2ccc(Cl)cc2)n[nH]1,nt,nt,3,nt,nt,-6,nt,nt
Cc1ccc(Oc2cc([N+](=O)[O-])cc3c2C(=O)Nc2ccccc2O3)cc1,6,26,38*,23,2,3,-9,12
CC(=O)Nc1ccc(C(=O)Nc2cccc(S(=O)(=O)N(C)c3ccccc3)c2)cc1,-7,-21,16,11,-22,3,nt,nt
CCc1nc2ccc(C(=O)Nc3ccc(NC(C)=O)cc3)cn2c1N(C)C(=O)Cc1ccccc1,-1,-2,53*,-14,7,13,-8,3
Cc1ccn(CC(=O)N2CCCC(C(=O)c3cccc4ccccc34)C2)n1 (stereo unspecified),4,-3,20,8,-20,4,nt,nt
Cc1ccc(/C=N/Nc2cccc(C(=O)O)c2)s1,-3,-116,-59,-160,-153,-64,nt,nt
Cn1c(SCc2ccc(C(C)(C)C)cc2)nnc1-c1ccco1,nt,nt,-17,nt,nt,0,nt,nt
C=CC[n+]1c(-c2ccc(C)cc2)csc1Nc1ccc(NC(C)=O)cc1,-8,37,52*,38,26,84*,83*,81*
O=C(CCN1CCOCC1)c1ccc(N2CCCCC2)cc1,-7,24,60*,32,11,63*,39*,40*
Cc1ccc(CC(=O)Nc2ccncc2)cc1,-2,4,55*,46,0,17,-9,24
COc1ccc(-c2cn3c(C)c(C(=O)Nc4cccc(NC(C)=O)c4)sc3n2)cc1,-1,-32,59*,-2,14,4,-29,-5
COc1ccc2cc3[n+](cc2c1OC)CCc1cc2c(cc1-3)OCO2,2,-26,53*,34,10,-3,14*!,54*!
CCCN1C=CC(=C2C(=O)c3ccccc3C2=O)C=C1,-4,67*,85*,28,47,85*,73*,85*
